Bioassay records: PubChem BioAssay, National Center for Advancing Translational Sciences (NCATS)
KB-V1 MDR tox – KB-V1 MDR subline cytotoxicity. KB-V1 MDR cells viability, CellTiter-Glo, 72 h. Potency, µM (highest dose often 46.1 µM), hits mostly cytotoxic. 400,000 compounds, 3.4% hits. AID 1347076; note: nearly all actives have a fitted effect of over 60% in size
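Potencies derive from concentration-effect curves fitted to normalized luminescence (CellTiter-Glo) of KB-V1 cells treated for 72 h at 37 degrees C in phenol-red-free DMEM containing 10% FBS.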
KB-3-1 tox – kills parental KB-3-1 adenocarcinoma cells | KB-3-1 viability, CellTiter-Glo ATP luminescence, 72 h | Potency, µM (top dose mostly 46.1 µM), actives largely listed as cytotoxic | 400,000 compounds, 1.4% hits | AID 1347075; note: nearly all actives have a fitted effect of over 60% in size
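Cells are dispensed, compounds pinned in, plates held at 37 °C for 72 h, then CellTiter-Glo is added and luminescence read after 10 minutes. Cell line: parental KB-3-1 in phenol-red-free DMEM, 10% FBS.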
TDP1 cell noCPT – qHTS for Inhibitors of human tyrosyl-DNA phosphodiesterase 1 (TDP1): qHTS in cells in absence of CPT; Potency, µM (series often up to 46.2 µM), without a hit: at the highest dose activity change, negative = growth inhibition, hits mostly inhibitors; 420,000 compounds, 15% hits; DT40 Tdp1-/- hTDP1 cells, no CPT, ATP luminescence, 48 h; AID 686978, 2013; note: nearly all actives have a fitted effect of over 55% in size
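Luminescent ATP content (CellTiter-Glo) served as the growth readout. Knockout chicken DT40 cells expressing human TDP1 were exposed to compounds without camptothecin for a minimum 48 hr at 37 °C.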
HT1080-NT tox – kills 2HG-producing HT-1080-NT fibrosarcoma cells; HT-1080-NT fibrosarcoma viability, CellTiter-Glo ATP luminescence, 48 h; Potency, µM (titrated, usually from 46.1 µM), without a hit: at the highest dose activity, negative = less viability, actives largely listed as cytotoxic; 360,000 compounds, 1.6% hits; AID 686970;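 note: NT is the 2HG producing partner of a matched IDH1 knockdown line; 0% = DMSO-treated cells and -100% = media-only wells without cells; nearly all actives have a fitted effect of over 55% in size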
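Compounds were tested in concentration-response format on HT-1080-NT cells for 48 hours at 37 degrees C. Cell viability came from CellTiter-Glo luminescence; curves were classified by r2, response magnitude and activity.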
HT1080 IDH1KD tx – toxicity to HT-1080 IDH1 knockdown cells (counter line); HT-1080 IDH1 knockdown viability, ATP luminescence, 48 h; Potency, µM (highest dose often 46.1 µM), without a hit: at the top dose activity, negative = toxicity, actives largely listed as cytotoxic; 360,000 compounds, 2% hits; AID 686971;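 note: 0% = DMSO wells and -100% = cell-free medium wells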
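Assay cells: HT-1080 with IDH1 knockdown, 750 per well, RPMI/5% FBS. Exposure: 48 h at 37 °C following 2 h pre-incubation. Read: CellTiter-Glo luminescence; fitted concentration-response, curve class assigned.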
TDP1 cell CPT – growth inhibition of DT40 Tdp1-/-;hTDP1 cells with camptothecin (screen for TDP1 inhibitors). Potency, µM (doses to about 46.2 µM), without a hit: at the highest dose activity change, negative = growth inhibition, most hits filed as inhibitors. 420,000 compounds, 12% hits. chicken DT40 Tdp1-/-;hTDP1 cells + 20 nM CPT, ATP luminescence, 48 h; note: nearly all actives have a fitted effect of over 55% in size
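Chicken DT40 Tdp1-/- cells complemented with human TDP1, 400 cells/well, exposed to compounds plus 20 nM camptothecin for at least 48 h at 37 C; viability read as ATP content by CellTiter-Glo luminescence.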
Numbers without * were called inactive; i = inactive; ? = inconclusive; nt = no result given. Compounds with a hit are over-represented: about 19% of the library has one in this group of screens. Calls come from the whole dose curve; as a rule, active = well fitted curve in the direction sought with a large enough effect; inconclusive = small, poorly fitted or top-dose-only effect, or another doubt; inactive = no such curve, though single readings can be large; an effect the other way counts as inactive or inconclusive. Unless noted, % is set by controls: 0 for no effect and ±100 for the full control effect; potency is the fitted concentration of half-maximal effect.

SMILES	KB-V1 MDR tox	KB-3-1 tox	TDP1 cell noCPT	HT1080-NT tox	HT1080 IDH1KD tx	TDP1 cell CPT
COc1ccccc1CNC(=O)CCNC(=O)C1CCN(S(=O)(=O)c2ccccc2)CC1	?	i	9.5%	-0.6%	13.0%	-18.9%
CCOCC(=O)NC1CCc2cc(OC(=O)COCC)c(OC)c(OC)c2-c2ccc(SC)c(=O)cc21 (stereo not drawn)	16.4µM*	0.0092µM*	0.146µM*	0.0731µM*	0.146µM*	0.0231µM*
CC(C)(C)n1nnnc1C(c1cccs1)N(Cc1cccnc1)Cc1ccccc1Cl (stereo not drawn)	?	?	18.4µM*	?	?	?
Cc1ccc(-n2c(CNc3ccc(F)cc3)nnc2SCC(=O)NCc2ccco2)cc1	i	i	?	12.8%	-0.8%	16.4µM*
CCCNC(=O)NNC(=O)c1cc(-c2ccc3c(c2)OCO3)nc2ccccc12	i	i	?	1.3%	7.7%	?
O=C(CSc1nc2ccccc2s1)NC1CCCC1	i	?	8.1%	-1.3%	12.1%	10.2%
CCOCCCn1c(SCC(=O)Nc2cccc(OC)c2)nc2ccccc2c1=O	?	i	?	9.3%	-6.0%	?
COc1ccc(NC(=O)C(=O)NCCc2ccc(OC)c(OC)c2)c(OC)c1	i	i	?	nt	nt	?
O=C(NCC1CCN(Cc2ccccc2F)CC1)Nc1ccc(F)c(Cl)c1	i	i	?	nt	nt	?
Cc1ccccc1Cn1c(-c2cccs2)nc2ccccc21	i	i	16.4µM*	nt	nt	?
CCOc1ccccc1NC(=O)CN1C(=O)COc2ccc(S(=O)(=O)N3CCCCCC3)cc21	nt	nt	20.6µM*	nt	nt	?
CN1CCN(c2ccnc(N(C)CCCCCCN)n2)CC1	i	?	?	nt	nt	12.6µM*
Cc1onc(-c2c(F)cccc2Cl)c1C(=O)OCC(=O)NC(c1ccccc1)c1ccccc1	6.51µM*	i	?	-24.4%	?	?
CCCCN(CCCC)C(=O)c1cc2ccccc2c(=O)o1	i	i	16.4µM*	-3.1%	0.0%	?
CN(C(=O)C(=O)Nc1ccc2nc3n(c(=O)c2c1)CCCCC3)c1cccc(C(F)(F)F)c1	i	i	-0.7%	nt	nt	4.0%
CN(C)[C@@H](CO)c1nnc([C@H](CC(=O)O)NC(=O)C2CCNCC2)o1	?	i	-1.1%	0.1%	9.4%	4.61µM*
CCOC(=O)c1cc(-c2ccccc2)n(CC(=O)Nc2cccc(OC)c2)c1C	i	i	5.8µM*	-24.8%	?	?
CN1CCN(C(=S)Nc2cc([N+](=O)[O-])ccc2Cl)CC1	?	i	-9.5%	0.6%	-4.8%	0.2%
NC(=O)Cn1cnc2c(nnn2-c2ccc(F)cc2)c1=O	?	i	-6.8%	16.3%	14.9%	-6.5%
Cc1ccccc1C(=O)N1CCC(C(=O)NCCc2ccc(S(N)(=O)=O)cc2)CC1	i	i	-0.7%	21.1%	3.5%	?
Cc1ccc2sc(N3CCN(C(=O)CCS(=O)(=O)c4ccc(Cl)cc4)CC3)nc2c1C	i	i	2.31µM*	nt	nt	4.11µM*
CCc1nn2c(=O)cc(COC(=O)C(CC)c3ccccc3)nc2s1 (stereo not drawn)	i	i	-20.7%	nt	nt	?
CCN(C[C@H]1N[C@@](C)(C(=O)OC)[C@H]2C(=O)N(Cc3ccccc3)C(=O)[C@@H]12)S(=O)(=O)c1ccccc1	i	i	-5.4%	11.7%	6.0%	-5.8%
CCOc1ccccc1NC(=O)c1cnccn1	i	i	-12.2%	15.2%	12.8%	4.2%
CCc1nnc(NC(=O)CSc2nnc(C)n2-c2ccc(C)cc2)s1	20.6µM*	i	-20.5%	7.8%	4.6%	-2.9%
SMILES	KB-V1 MDR tox	KB-3-1 tox	TDP1 cell noCPT	HT1080-NT tox	HT1080 IDH1KD tx	TDP1 cell CPT
O=C(NCc1ccc2c(c1)CCN2C(=O)c1ccccc1)c1cc2ccccc2[nH]1	i	i	?	nt	nt	?
CCOC(=O)C(C(=O)N(C)Cc1ccccc1)C1CCCCC1 (stereo not drawn)	i	i	?	-2.5%	-0.4%	?
CCOC(=O)Cn1c(=O)n(C2CCCCC2)c2nc(-c3ccc(CC)cc3)nc(C(N)=O)c21	i	8.2µM*	nt	nt	nt	nt
COc1ccc(/C=N/Nc2nc(Nc3ccccc3)nc(N3CCCCC3)n2)c(OC)c1	i	?	20.6µM*	-0.4%	0.0%	?
CC(=O)c1nnn(-c2ccc([N+](=O)[O-])cc2)c1C	i	i	-13.2%	-0.3%	-1.1%	-12.1%
CN1CCN(c2ccnc(-c3ccc(N(C)C)cc3)n2)CC1	nt	nt	23.1µM*	nt	nt	23.1µM*
CCCCCC(=O)N1C[C@H](n2cc(-c3ccc(F)cc3)nn2)[C@@H](O)C[C@@H]1c1ccc(Cl)cc1	?	?	25.9µM*	16.4µM*	?	?
Cc1cccc(NC(=O)c2cccc(NC(=O)c3ccccc3)c2)n1	?	i	?	-10.5%	0.8%	4.11µM*
C[C@@H]1CN([C@@H](C)CO)S(=O)(=O)c2ccc(Br)cc2O[C@@H]1CN(C)Cc1cccnc1	i	i	-11.9%	-0.1%	-3.9%	-3.8%
Cc1ccccc1NC(=O)Nc1ccc2nc(N3CCN(C)CC3)cc(C)c2c1	i	i	?	nt	nt	?
Cc1ccccc1C(=O)NC(=S)Nc1ccc(S(=O)(=O)N(C)c2ccccc2)cc1	i	?	23.1µM*	2.8%	-0.7%	23.1µM*
O=C(Nc1nc2ccccc2[nH]1)c1ccc(Cl)c(S(=O)(=O)N2CCCC2)c1	14.6µM*	?	16.4µM*	-19.3%	-26.1%	18.4µM*
CCOc1cc(CN2CCCC(C(=O)c3cccc(C(F)(F)F)c3)C2)ccc1O (stereo not drawn)	i	i	25.9µM*	-9.7%	-10.2%	?
CCCc1cc(CN(C)C(=O)CC2C(=O)NCCN2Cc2ccccc2C)[nH]n1 (stereo not drawn)	i	i	1.6%	7.3%	5.0%	6.7%
Cn1c(=O)c2c(SCCN3CCOCC3)nc(C3CCCC3)nc2n(C)c1=O	?	i	20.6µM*	-5.0%	6.4%	16.4µM*
CCCCCCN1C[C@@H](n2cc(COC(=O)c3ccccc3)nn2)[C@H](O)C[C@@H]1c1ccc(Cl)cc1	i	i	20.6µM*	8.8%	6.3%	13µM*
Cc1ccccc1OCCNc1cc(N2CCCCC2)ccc1[N+](=O)[O-]	?	i	?	-13.7%	-18.6%	20.6µM*
O=C(Cc1ccc([N+](=O)[O-])cc1)N1N=C(C2CC2)CC1(O)C(F)(F)F (stereo not drawn)	?	i	?	-9.2%	-10.5%	25.9µM*
Cc1onc(-c2c(Cl)cccc2Cl)c1C(=O)N(C)Cc1ccccc1	i	i	-28.4%	-3.5%	-6.5%	-27.8%
